The target of one experiment is HSF2. The experiment in a line: pooled miR-30 sensor sort-seq; sequence = guide strand. Conditions: shRNA.
In turn, TTTGAAGATGAAACCTTCCTTT came in with a sensor-assay potency score (higher = more potent) of 0.173.

For the sequence TTCCTGTTTTATCTGAACCTTC, the sensor-assay potency score (higher = more potent) was -0.752.

The sequence TAAACTGGACAATCTTTCGAAT had a sensor-assay potency score (higher = more potent) of -0.594.

For the sequence TTAGTTTCTGGAATAACTGGGA, the sensor-assay potency score (higher = more potent) is -0.0464.

With TTGAACATGAATAAACGTCTTT, the sensor-assay potency score (higher = more potent) came to 0.178.

On to TAAAACTAGTCCAACTAACTGG, for which the sensor-assay potency score (higher = more potent) was -0.42.

As for TATGCAGCTGAGTAACACCTGA, the sensor-assay potency score (higher = more potent) was -0.731.

TAAACCTTCAGTCCTACTGTGT returned a sensor-assay potency score (higher = more potent) of -0.618.

TACATCTGCGTAACTATGCAGC showed a sensor-assay potency score (higher = more potent) of -0.31.

Take TAACTTGTTGCTGTTGTGCATG: the sensor-assay potency score (higher = more potent) is -0.847.

Sequence TTCATTGTCATCTTCAACGATG gave a sensor-assay potency score (higher = more potent) of -0.744.

Regarding TTTCTTGCTTTACAATTCCAGA, the sensor-assay potency score (higher = more potent) is -1.24.

Another experiment addresses HSP90AA1. Described as above. Conditions: shRNA.
TTATCCATGATGAAAACTCTGC registered a sensor-assay potency score (higher = more potent) of -0.426.

As for TTTGTTGCAACATCTCACGGGA, the sensor-assay potency score (higher = more potent) was 0.467.

TACAACTTTAAGCAGAATGTGA registered a sensor-assay potency score (higher = more potent) of -0.45.

In turn, TTGCTTTGTTGCAACATCTCAC had a sensor-assay potency score (higher = more potent) of 0.536.

TACAATTTGATGTTGTTCTTTT came in with a sensor-assay potency score (higher = more potent) of -0.348.

Take TTGATCATCCTGTAGATCCTGT: the sensor-assay potency score (higher = more potent) was 0.84.

As for TTCTCCTTCATTCTGGTGCAGT, the sensor-assay potency score (higher = more potent) was -0.91.

In the case of TTGATCGATGTACTTTTCCTTA, the sensor-assay potency score (higher = more potent) is -0.594.

TTTCTCTTCTTCATCCTCTGGA showed a sensor-assay potency score (higher = more potent) of 0.444.

Turning to TCGGTTTGACACAACCACCTTT, the sensor-assay potency score (higher = more potent) is -0.307.

Consider TTTTTGACCAAATTCTTCCTGA, for which the sensor-assay potency score (higher = more potent) was 0.315.

Take TTGAGTTGTCTCTTAGGGCTTG: the sensor-assay potency score (higher = more potent) was determined as 0.45.

The values above are taken from the OligoGym collection.
Also: reference of the scale not given here.
